Laboratory results from PubChem BioAssay.
Activity calls are given as the source filed them.

What was measured:
[1] = optical density shifts of acrAB sulA E. coli – strain DRC41, OD650, 48 h, E. coli filamentation inducer project, primary screen (AID 1152); conditions: higher = more signal, called active from +8 up or from −8 down;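 note: E. coli MC1000 strain DRC41 lacking acrAB efflux pump and sulA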
[2] = probe aLefty1 binding on compound microarray – biochemical, small-molecule microarray, 635/667 nm fluorescence, primary screen (AID 1153); conditions: higher = more signal;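 note: score merges spot fluorescence with signal-to-noise ratio from the scanned slide images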
[3] = plasmodial surface anion channel blockers, osmotic lysis – cell-based, P. falciparum Indochina, OD700, 1 h, primary screen (AID 1154); conditions: P. falciparum Indochina infected RBC osmotic lysis, higher = more signal, called active from +8 up or from −8 down
[4] = plasmodial surface anion channel blockers, osmotic lysis – cell-based, P. falciparum Indochina, OD700, 2 h, primary screen (AID 1155);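 note: lysis reports solute entry through the parasite surface anion channel PSAC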; conditions: P. falciparum Indochina infected erythrocytes, higher = more signal, called active from +8 up or from −8 down
[5] = changes in parasitized red cell lysis, either direction – P. falciparum Indochina, OD700, 3 h, PSAC antagonist project, primary screen (AID 1156); conditions: P. falciparum-infected erythrocytes, osmotic lysis, higher = more signal, called active from +8 up or from −8 down
[6] = plasmodial surface anion channel blockers, osmotic lysis – cell-based, P. falciparum Indochina, OD700, 18 h, primary screen (AID 1157); conditions: P. falciparum Indochina infected erythrocytes, osmotic lysis OD700, 18 h; higher = more signal, called active from +8 up or from −8 down
[7] = S6 kinase pathway phospho-S6 level changes – cell-based, A549, cytoblot, luminescence, serum-stimulated, primary screen (AID 1158); conditions: 5 h, higher = more signal;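 note: serum-stimulated A549 lung adenocarcinoma cells; signal is phosphorylated S6 detected by cytoblot immunostaining with HRP secondary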
[8] = target: NADPH oxidase 2 (Homo sapiens) (UniProt P04839); experiment: compounds shifting NOX2 Amplex Red fluorescence – cell-based, HEK293-NOX2, PMA-stimulated, NOX inhibitor project, primary screen (AID 1159); conditions: 45 min, higher = more signal, called active from +8 up or from −8 down; note: test concentration not given here
[9] = target: NADPH oxidase 4 (Homo sapiens) (UniProt Q9NPH5); experiment: compounds shifting NOX4 Amplex Red fluorescence – cell-based, HEK293-NOX4, tetracycline-induced, NOX inhibitor project, primary screen (AID 1160); conditions: HEK293-NOX4, Amplex Red H2O2 fluorescence, 45 min; higher = more signal, called active from +8 up or from −8 down
[10] = target: NADPH oxidase 5 (Homo sapiens) (UniProt Q96PH1); experiment: compounds shifting NOX5 Amplex Red fluorescence – cell-based, HEK293-NOX5, NOX inhibitor project, primary screen (AID 1161); conditions: HEK293-NOX5, ionomycin, 45 min, higher = more signal
NADPH oxidase 5 (Homo sapiens), sequence (Q96PH1 whole entry, looked up): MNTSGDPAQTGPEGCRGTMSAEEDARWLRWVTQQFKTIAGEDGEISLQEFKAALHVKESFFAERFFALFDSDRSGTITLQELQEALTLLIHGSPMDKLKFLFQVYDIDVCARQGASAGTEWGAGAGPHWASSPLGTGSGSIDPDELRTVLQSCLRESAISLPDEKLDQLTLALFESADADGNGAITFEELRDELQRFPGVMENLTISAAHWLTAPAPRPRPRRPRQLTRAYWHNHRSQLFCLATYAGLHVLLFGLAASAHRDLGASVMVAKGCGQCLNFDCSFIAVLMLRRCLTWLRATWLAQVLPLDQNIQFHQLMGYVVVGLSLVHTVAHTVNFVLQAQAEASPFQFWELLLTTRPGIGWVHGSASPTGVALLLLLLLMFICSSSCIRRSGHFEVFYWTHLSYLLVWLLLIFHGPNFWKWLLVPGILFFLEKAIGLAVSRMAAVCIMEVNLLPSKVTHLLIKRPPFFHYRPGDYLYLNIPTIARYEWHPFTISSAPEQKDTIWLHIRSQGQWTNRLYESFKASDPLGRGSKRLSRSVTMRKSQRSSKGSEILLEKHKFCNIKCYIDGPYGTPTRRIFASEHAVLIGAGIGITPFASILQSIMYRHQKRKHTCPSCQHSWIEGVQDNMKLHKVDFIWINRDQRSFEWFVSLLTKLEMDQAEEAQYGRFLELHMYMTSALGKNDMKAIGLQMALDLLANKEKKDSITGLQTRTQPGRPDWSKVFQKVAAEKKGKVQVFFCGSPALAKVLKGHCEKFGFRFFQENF

NADPH oxidase 4 (Homo sapiens), sequence (Q9NPH5 whole entry, looked up): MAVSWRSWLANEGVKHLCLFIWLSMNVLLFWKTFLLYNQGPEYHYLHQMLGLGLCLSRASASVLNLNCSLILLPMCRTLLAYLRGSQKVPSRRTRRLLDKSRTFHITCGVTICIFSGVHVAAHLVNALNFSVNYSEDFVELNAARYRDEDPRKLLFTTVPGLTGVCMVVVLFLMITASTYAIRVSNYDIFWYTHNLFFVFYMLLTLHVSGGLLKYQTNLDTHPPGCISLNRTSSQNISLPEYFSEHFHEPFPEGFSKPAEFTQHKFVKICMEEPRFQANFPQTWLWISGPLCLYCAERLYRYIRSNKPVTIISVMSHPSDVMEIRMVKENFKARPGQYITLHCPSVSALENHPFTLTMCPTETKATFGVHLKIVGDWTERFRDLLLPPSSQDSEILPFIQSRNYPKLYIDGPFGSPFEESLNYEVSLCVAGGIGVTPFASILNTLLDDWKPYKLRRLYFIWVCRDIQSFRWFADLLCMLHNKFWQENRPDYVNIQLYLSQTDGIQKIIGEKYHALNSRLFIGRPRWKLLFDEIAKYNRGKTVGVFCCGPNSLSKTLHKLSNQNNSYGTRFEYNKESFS
NADPH oxidase 2 (Homo sapiens), sequence (P04839 whole entry, looked up): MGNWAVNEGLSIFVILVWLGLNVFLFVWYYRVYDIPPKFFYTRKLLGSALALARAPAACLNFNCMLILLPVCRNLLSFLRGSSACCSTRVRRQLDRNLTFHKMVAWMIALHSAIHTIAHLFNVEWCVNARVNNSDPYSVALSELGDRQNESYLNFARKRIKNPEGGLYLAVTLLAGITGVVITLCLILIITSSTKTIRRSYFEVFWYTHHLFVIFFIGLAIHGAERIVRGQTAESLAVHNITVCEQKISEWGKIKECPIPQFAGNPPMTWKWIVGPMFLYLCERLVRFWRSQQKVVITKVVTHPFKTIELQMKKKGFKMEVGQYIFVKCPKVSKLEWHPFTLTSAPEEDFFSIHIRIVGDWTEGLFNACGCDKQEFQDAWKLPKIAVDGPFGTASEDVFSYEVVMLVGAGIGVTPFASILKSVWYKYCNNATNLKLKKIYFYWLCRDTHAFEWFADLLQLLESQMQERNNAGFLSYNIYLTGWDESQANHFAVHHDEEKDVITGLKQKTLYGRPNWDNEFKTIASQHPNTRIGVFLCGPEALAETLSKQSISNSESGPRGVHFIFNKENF

Row | Structure (SMILES) | z-score [1] | composite z-score [2] | z-score [3] | z-score [4] | z-score [5] | z-score [6] | z-score [7] | z-score [8] | z-score [9] | z-score [10]
1 | O=C1C[C@@](C(=O)NC2CC2)(c2ccc([N+](=O)[O-])cc2)[C@@H](c2ccc(CO)cc2)N1CC12CC3CC(CC(C3)C1)C2 | 0.904 (inactive) | 0.0861 | 2.28 (inactive) | -0.135 (inactive) | 0.678 (inactive) | -0.83 (inactive) | 0.392 | 0.987 (inactive) | -2.19 (inactive) | -2.35
2 | C=C(C(=O)CC[C@H](OC(C)=O)c1ccc(OCCO)cc1)C(C)C | 2.32 (inactive) | 0.0004 | 1.73 (inactive) | -0.266 (inactive) | -1.84 (inactive) | -0.944 (inactive) | 0.823 | -3.44 (inactive) | -1.75 (inactive) | -3.36
3 | [N-]=[N+]=NCc1ccccc1C[C@@]1(C(=O)N2CCOCC2)N=C(c2ccc(OCCCO)cc2)O[C@@H]1c1ccccc1CN=[N+]=[N-] | 0.562 (inactive) | 0.429 | 28.2 (active) | 21.5 (active) | 3.05 (inactive) | 5.86 (inactive) | 0.0883 | -1 (inactive) | 1.26 (inactive) | 1.08
4 | COC(=O)[C@@]1(Cc2ccc(OC)cc2)[C@H]2c3cc(C(=O)N4CCCC4)n(CCc4c[nH]c5cc(F)ccc45)c3C[C@H]2CN1C(=O)c1ccccc1 | -0.429 (inactive) | 1.27 | 3.07 (inactive) | 0.676 (inactive) | 0.745 (inactive) | 1.06 (inactive) | -0.174 | 0.438 (inactive) | 0.0193 (inactive) | -0.293
5 | [N-]=[N+]=NCc1ccccc1C[C@]1(C(=O)O)N=C(c2ccc(OCCCO)cc2)O[C@H]1c1ccccc1CN=[N+]=[N-] | -0.813 (inactive) | 0.222 | 21.5 (active) | 3.96 (inactive) | 0.649 (inactive) | 0.321 (inactive) | -0.591 | -0.331 (inactive) | 1.11 (inactive) | 2.29
6 | CC(=O)NCCCC[C@@H]1NC(=O)[C@@H]2C[C@H](C(=O)NCCCCN(C)C)[C@H](c3ccc(O)cc3)N2C1=O | 1.62 (inactive) | -0.29 | 0.453 (inactive) | -0.233 (inactive) | 1.13 (inactive) | 0.153 (inactive) | -0.051 | 0.0273 (inactive) | 0.192 (inactive) | 0.546
7 | C=CCOC(=O)[C@H]1[C@@H]2C(=O)O[C@@H](c3ccccc3)[C@@H](c3ccccc3)N2[C@@H](c2ccc(OCCOC(=O)[C@@H]3C[C@@H]4C(=O)NCC(=O)N4[C@@H]3c3ccc(O)cc3)cc2)[C@]12C(=O)Nc1ccccc12 | 2.47 (inactive) | 0.3 | 1.77 (inactive) | -0.0123 (inactive) | 0.708 (inactive) | -0.513 (inactive) | 1.14 | 2.07 (inactive) | 1.31 (inactive) | 1.1
8 | O=C1O[C@H](c2ccccc2)[C@H](c2ccccc2)N2[C@H]1[C@@H](C(=O)N1CCN(c3ncccn3)CC1)[C@]1(C(=O)Nc3ccccc31)[C@H]2c1ccc(OCCO)cc1 | 2.64 (inactive) | -0.0221 | 7.83 (inactive) | 0.395 (inactive) | 0.81 (inactive) | -1.32 (inactive) | 2.11 | 0.192 (inactive) | -1.33 (inactive) | -2.84
9 | CCOC(=O)[C@H]1C[C@H]2O[C@@]23C[C@H]1C(=O)N1CCCC1[C@@H]3O[Si](C)(C)C(C)(C)C (stereo not given in full) | -0.954 (inactive) | -0.0573 | 1.35 (inactive) | 0.23 (inactive) | 0.183 (inactive) | 0.158 (inactive) | -0.67 | 1.05 (inactive) | 0.302 (inactive) | -1.7
10 | O=C1O[C@@H](c2ccccc2)[C@@H](c2ccccc2)N2[C@@H](c3ccc(O)cc3)[C@]3(C(=O)Nc4ccc(C#CC5(O)CCCCCC5)cc43)[C@@H](C(=O)N3CCCCCCC3)[C@H]12 | 0.489 (inactive) | 2.77 | 1.32 (inactive) | 0.836 (inactive) | 1.17 (inactive) | 0.564 (inactive) | 0.181 | 1.1 (inactive) | 1.09 (inactive) | 0.682
11 | Cc1c(NC(=O)CC#N)c(=O)n(-c2ccccc2)n1C | 1.47 (inactive) | -0.193 | -0.794 (inactive) | -1.31 (inactive) | -0.202 (inactive) | -1.31 (inactive) | 2.17 | -0.463 (inactive) | -0.0592 (inactive) | 0.66
